# pS6 MEF inh: reduces mTORC1 signaling in Tsc2 and p53 null MEF cells. Tsc2-/- p53-/- MEF, phospho-rpS6 immunofluorescence/PI, 24 h. Potency, µM (titrated, usually from 38.3 µM), usual class: inhibitors. 44,000 compounds, 0.78% hits; further: nearly all actives have a fitted effect of over 50% in size
#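 Read-out: phospho-S6 Alexa-488 intensity over PI intensity per well, scored as % active cells using thresholds from rapamycin (7.5 nM) and DMSO controls. Tsc2-/-, p53-/- MEFs exposed to compound for 24 h; PI cell count recorded as viability.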
# S16 F2sN tox: toxic to S16 Pmp22-F2sN Schwann cells. S16 Pmp22-F2sN Schwann cells viability, CellTiter-Glo, 24 h. Potency, µM (top dose mostly 57.5 µM), hits mostly cytotoxic. 43,000 compounds, 0.48% hits; further: nearly all actives have a fitted effect of over 65% in size
#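 Rat S16 Schwann reporter line, 24 h treatment with library compounds delivered at 23 nL per well. Cell viability by CellTiter-Glo luminescence.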
# PMP22 txn: PMP22 gene transcription modulation; S16 Pmp22-F2sN Schwann cells, FLuc/NLuc coincidence luminescence, 24 h; Potency, µM (titrated, usually from 57.5 µM), hits mostly inhibitors; 43,000 compounds, 2% hits; AID 1508649; active means clear falling dose curves in both reporters; inconclusive means both reporters move, but less clearly or upward; inactive means either reporter flat; the % is the NLuc reporter signal
#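 Schwann cells carrying the coincidence reporter were exposed to library compounds for 24 h at 37C, then lysed and read for FLuc and, after quenching, NLuc luminescence on a CCD imager.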
# p53null 39C kill: selectivity test: cytotoxicity in p53 null cells, nonpermissive temperature | H1299 p53-null (neo) cells, 39C, ATPlite viability, 24 h | Potency, µM (series often up to 46.1 µM), hits mostly cytotoxic | 55,000 compounds, 0.97% hits | AID 904; further: nearly all actives have a fitted effect of over 50% in size
#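 H1299 lung cancer cells, p53-null (H1299-neo) or expressing p53 A138V (H1299-p53A138V), were plated overnight at 37C, then exposed to compounds at up to 46 uM for 24 hr at 39C. Viability was read by ATP-based luminescence.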
# OvCa metastasis: blocks SKOV3ip1 adhesion and invasion in omental model | 46,000 compounds, 0.1% hits | AID 1963576 | SKOV3ip1-GFP adhesion/invasion on 3D omental model, fluorescence | Potency, µM (titrated, usually from 45.8 µM), most hits filed as inhibitors; further: nearly all actives have a fitted effect of over 65% in size
#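 Primary human omental fibroblast/mesothelial 3D culture pre-formed 48 h. SKOV3ip1-GFP cells added with compounds (0.36-46 umol/L), incubated 2 h RT/16 h 37 C, fixed; GFP cells quantified at 488/509 nm.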
# p53null 32C kill: selectivity test: cytotoxicity in p53 null cells, permissive temperature; H1299-neo p53 null cells, ATP luminescence, 24 h, 32C; Potency, µM (titrated, usually from 46.1 µM), hits mostly cytotoxic; 55,000 compounds, 0.62% hits; further: nearly all actives have a fitted effect of over 55% in size
#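 ATP-content luminescence in p53-null H1299-neo cells after 24 h compound exposure (up to 46 uM) at 32C permissive temperature; 0% and 100% killing set by DMSO and 100 uM tamoxifen; Hill-equation AC50.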
# NLuc sat counter: inhibits NanoLuc at saturating substrate, PMP22 counter-screen | shares compounds with PMP22 txn | Secreted NLuc enzyme (filtered S16 cell medium), Nano-Glo luminescence | Potency, µM (top dose mostly 57.5 µM), usual class: inhibitors | 690 compounds, 4% hits | AID 1508638
# NLuc Km counter: inhibits NanoLuc under Km conditions, PMP22 counter-screen. shares compounds with PMP22 txn. secreted NLuc enzyme, coelenterazine luminescence, Km conditions. Potency, µM (titrated, usually from 57.5 µM), most hits filed as inhibitors. 690 compounds, 5% hits. AID 1508639
# FLuc counter: inhibits firefly luciferase, PMP22 counter-screen. shares compounds with PMP22 txn. 690 tested, under 10 active. purified P. pyralis FLuc, luminescence, 10 min. Potency, µM (top dose mostly 57.5 µM), usual class: inhibitors
# Target sequence (P08659 whole entry, looked up): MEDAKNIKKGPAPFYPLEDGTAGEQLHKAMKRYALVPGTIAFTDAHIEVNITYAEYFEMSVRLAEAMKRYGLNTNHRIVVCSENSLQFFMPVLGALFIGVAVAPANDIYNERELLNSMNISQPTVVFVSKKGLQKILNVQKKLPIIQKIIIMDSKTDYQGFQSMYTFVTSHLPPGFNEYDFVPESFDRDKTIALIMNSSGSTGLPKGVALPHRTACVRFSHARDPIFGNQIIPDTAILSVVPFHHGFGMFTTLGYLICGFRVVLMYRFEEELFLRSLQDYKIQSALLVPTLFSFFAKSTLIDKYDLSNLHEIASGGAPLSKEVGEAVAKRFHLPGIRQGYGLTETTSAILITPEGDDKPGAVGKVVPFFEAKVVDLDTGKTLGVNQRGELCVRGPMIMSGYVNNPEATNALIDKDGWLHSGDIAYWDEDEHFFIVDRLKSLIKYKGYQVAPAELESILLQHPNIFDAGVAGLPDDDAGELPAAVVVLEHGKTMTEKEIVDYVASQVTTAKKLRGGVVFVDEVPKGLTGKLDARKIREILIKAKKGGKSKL
# S16 F2sN tox cnf: confirmation of cytotoxicity in S16 Pmp22-F2sN Schwann cells (luciferase reporters placed in the Pmp22 gene). S16 Schwann cells viability, CellTiter-Glo ATP luminescence, 24 h. shares compounds with PMP22 txn. AID 1508641. Potency, µM (highest dose often 57.5 µM), hits mostly cytotoxic. 690 compounds, 7% hits
# PMP22 txn conf: confirmation of modulators of PMP22 gene transcription in S16 cells; 690 compounds, 22% hits; shares compounds with PMP22 txn; S16 Schwann cells Pmp22-F2sN, dual luciferase, 24 h; Potency, µM (series often up to 57.5 µM), usual class: inhibitors; active means clear falling dose curves in both reporters; inconclusive means both reporters move, but less clearly or upward; inactive means either reporter flat; the % is the FLuc reporter signal
# PMP22 prot conf: rat PMP22 protein level modulation, confirmatory; shares compounds with PMP22 txn; S16 Schwann cells Pmp22-HiBiT, luminescence, 48 h; Potency, µM (titrated, usually from 27.9 µM), usual class: inhibitors; 95 tested, under 10 active
# Target sequence (P25094 whole entry, looked up): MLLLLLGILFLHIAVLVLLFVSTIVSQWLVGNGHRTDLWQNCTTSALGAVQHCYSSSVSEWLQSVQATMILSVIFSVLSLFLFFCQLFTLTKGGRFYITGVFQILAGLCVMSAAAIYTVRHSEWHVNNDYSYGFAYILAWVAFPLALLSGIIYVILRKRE
# Hits are given with their value; - = inactive; ? = inconclusive; . = not tested or not shown. An excerpt weighted towards active compounds, which were near 3.1% of everything screened. Unless noted, the call rests on the fitted dose curve; in most records, active means well fitted curve in the direction sought with a large enough effect; inconclusive means small, poorly fitted or top-dose-only effect, or another doubt; inactive means no such curve, though single readings can be large; an effect the other way counts as inactive or inconclusive.
SMILES,pS6 MEF inh,S16 F2sN tox,PMP22 txn,p53null 39C kill,OvCa metastasis,p53null 32C kill,NLuc sat counter,NLuc Km counter,FLuc counter,S16 F2sN tox cnf,PMP22 txn conf,others
CC(C)(O)CC[C@@H](O)[C@](C)(O)[C@H]1CC[C@@]2(O)C3=CC(=O)[C@@H]4C[C@@H](O)[C@@H](O)C[C@]4(C)[C@@H]3CC[C@]12C,.,.,.,.,-,.,.,.,.,.,.,
COc1ccc(C(=O)CC2(O)C(=O)N(Cc3cccc(C(F)(F)F)c3)c3ccccc32)cc1 (stereo unspecified),?,?,?,?,-,-,.,.,.,.,.,
COC(=O)c1c(-c2ccc(Cl)cc2)noc1N1CCN(c2ccc(C)cc2C)CC1,-,?,10µM,?,-,-,-,-,-,?,19µM,
O=C1CC(c2ccccc2)Cc2[nH]c(=O)c(-c3nc(-c4ccc(F)cc4)cs3)cc21 (stereo unspecified),?,-,3.4µM,-,-,-,?,?,-,-,?,
CS(=O)(=O)Oc1ccc2c(NC(N)=O)c(C(=O)c3ccc(Cl)cc3Cl)oc2c1,.,.,.,.,-,.,.,.,.,.,.,
Cn1cnc(=N)c2[nH]cnc21,.,.,.,.,-,.,.,.,.,.,.,
CCN(c1ccccc1)S(=O)(=O)c1ccc2[nH]cc(C(=O)NCc3ccc(C)cc3)c(=O)c2c1,-,-,13µM,-,-,-,-,-,-,-,-,
O=C(CCOc1ccccc1)N(Cc1cccnc1)c1nc2ccc(F)cc2s1,-,25µM,13µM,-,-,-,?,?,-,-,-,
Cc1ccc(-n2c3c(cc(C(=O)Nc4ccccc4C(N)=O)c2=O)C(=O)CC(C)(C)C3)cc1,-,-,3.4µM,-,-,-,?,-,-,-,-,
Cc1ccc(C(=O)c2cc(O)c(O)c([N+](=O)[O-])c2)cc1,.,.,.,.,-,.,.,.,.,.,.,
COc1ccc(NC(=O)c2cccc(NC(=O)C(C)C)c2)c([N+](=O)[O-])c1,.,.,.,.,.,-,.,.,.,.,.,
CCCCCCCN(CC)CCCC(O)c1ccc(NS(C)(=O)=O)cc1 (stereo unspecified),.,.,.,.,-,.,.,.,.,.,.,
C[C@@H]1C(=O)O[C@H]2CC34[C@H]5C[C@@H](C(C)(C)C)C36[C@H](OC(=O)[C@@H]6O)O[C@@]4(C(=O)O5)[C@]21O (stereo partly specified),.,.,.,.,-,.,.,.,.,.,.,
O=C(NCCc1ccc(Cl)cc1)c1ccc(Cn2c(=O)[nH]c3ccccc3c2=O)cc1,-,-,3.18µM,-,-,-,-,-,-,-,?,
Cc1ccc(CNC(=O)c2ccc(Cn3c(=O)c4ccccc4n(CC(=O)Nc4c(C)cc(C)cc4C)c3=O)cc2)cc1,-,?,16µM,?,-,?,-,-,-,?,7.9µM,PMP22 prot conf=?
CCc1cc2c(cc1N1CCC(N3CCOCC3)CC1)C(C)(C)c1[nH]c3cc(C#N)ccc3c1C2=O,.,.,.,.,-,.,.,.,.,.,.,
C[C@@H](O[C@H]1OCCN(Cc2n[nH]c(=O)[nH]2)[C@@H]1c1ccc(F)cc1)c1cc(C(F)(F)F)cc(C(F)(F)F)c1,.,.,.,.,-,.,.,.,.,.,.,
COc1ccc(OC)c(CNC(=O)c2c(C)oc3ncn(CC(C)C)c(=O)c23)c1,-,?,10µM,-,-,-,?,?,-,-,?,
CCc1ccccc1NC(=O)c1cc2c(Cl)nc3ccccc3c2s1,-,-,10.1µM,-,-,-,-,?,-,-,-,
COC(=O)[C@H](CCCN=C(N)N)NS(=O)(=O)c1ccc(C)cc1,.,.,.,.,-,.,.,.,.,.,.,
Cc1ccc(C)c(Nc2nc3nonc3nc2Nc2cccc(C)c2C)c1,-,?,?,?,-,-,.,.,.,.,.,
COc1ccc(S(=O)(=O)NCC(c2cccs2)S(=O)(=O)c2ccccc2)cc1OC (stereo unspecified),-,?,?,-,-,-,.,.,.,.,.,
O=C1[C@H](Cc2ccc(O)cc2)N2C(=O)CCN(C(=O)NCc3ccccc3)[C@H]2CN1Cc1cccc2ccccc12,.,.,.,.,-,.,.,.,.,.,.,
COc1cc(C(=O)CC2(O)C(=O)N(Cc3ccccc3Cl)c3ccccc32)cc(OC)c1OC (stereo unspecified),4.1µM,-,11µM,?,-,-,-,-,-,-,?,
O=C(Cn1c(-c2cccs2)cc2ccccc21)NCCCN1CCN(c2ccc(F)cc2)CC1,?,-,10µM,-,-,-,-,-,-,?,?,PMP22 prot conf=?
SMILES,pS6 MEF inh,S16 F2sN tox,PMP22 txn,p53null 39C kill,OvCa metastasis,p53null 32C kill,NLuc sat counter,NLuc Km counter,FLuc counter,S16 F2sN tox cnf,PMP22 txn conf,others
CC1CCc2c(cc(-c3ccccc3)n2-c2ccc(C(=O)NC(C)C)cc2)C1 (stereo unspecified),-,-,13.4µM,-,?,-,-,-,-,-,?,
O=C(NCCS(=O)(=O)c1ccc(C(F)(F)F)cn1)c1ccc(Cl)cc1,.,.,.,.,-,.,.,.,.,.,.,
COC1CCC(N(C(=O)C2CCC(C)CC2)c2cc(C3=CCCCC3)sc2C(=O)O)CC1 (stereo unspecified),.,.,.,.,-,.,.,.,.,.,.,
CC(=O)c1ccc(S(=O)(=O)Nc2ccc(-c3ccc(N4CCCCCC4)nn3)cc2)cc1,-,.,.,?,-,-,.,.,.,.,.,
COc1ccc(-n2cc(-c3ccc4c(c3)OCO4)n(CC(=O)Nc3cccc(C)c3C)c2=O)c(OC)c1,-,?,-,?,-,-,.,.,.,.,.,
COCCCNC(=O)c1ccc(Cn2c(=O)c3ccccc3n(CC(=O)Nc3ccc(C)cc3C)c2=O)cc1,-,-,?,-,-,-,.,.,.,.,.,
CCc1cncnc1N1CCN(Cc2nc3ccc(C(F)(F)F)cc3[nH]2)CC1,.,.,.,.,-,.,.,.,.,.,.,
Cc1ccccc1S(=O)(=O)Cc1ccc(C(=O)N2CCN(c3cccc(Cl)c3)CC2)o1,?,?,11.9µM,-,-,-,?,-,-,-,9.74µM,PMP22 prot conf=?
Cn1c(=O)c2cc(C(=O)NCCCN3CCN(c4cccc(Cl)c4)CC3)sc2c2ccccc21,-,-,-,?,-,-,.,.,.,.,.,
COc1ccc(Cl)cc1NC(=O)CCS(=O)(=O)c1nc(-c2cccs2)cc(C(F)(F)F)n1,-,?,10µM,?,?,-,?,?,-,?,8.85µM,
